Results reported in PubChem BioAssay (Tox21).
Inconclusive results are not listed. The source made the active and inactive calls. Unless noted, calls come from the whole dose curve; as a rule, active = well fitted curve in the direction sought with a large enough effect in the repeat runs; inconclusive = weak or mixed curves; inactive = flat fitted curve, though single readings scatter.

Assays:
[1] = qHTS assay to test for compound auto fluorescence at 535 nm (green) in HEK293 cells (AID 720680)
[2] = qHTS assay to test for compound auto fluorescence at 535 nm (green) in HEK293 cell free culture (AID 720682)
Procedure, shortened: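 Fluorescein serves as the green reference fluorophore; each compound's intrinsic emission at 535 nm (excitation 485 nm) is reported as an equivalent amount of that dye, measured in serum-containing DMEM without cells.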

[3] = qHTS assay to test for compound auto fluorescence at 590 nm (red) in HEK293 cell free culture (AID 720683)
Procedure, shortened: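 Red-channel autofluorescence of compounds in culture medium (DMEM, 10% FBS), no cells, measured at 540/590 nm. Rose Bengal sodium is the reference fluorophore for equivalence.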

[4] = qHTS assay to test for compound auto fluorescence at 590 nm (red) in HepG2 cell free culture (AID 720684)
Procedure, shortened: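 Cell-free; medium MEM + 10% FBS; compound or DMSO added by pintool; read Ex 540/Em 590 nm; Rose Bengal sodium as red reference fluorophore.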

[5] = qHTS assay to test for compound auto fluorescence at 460 nm (blue) in HepG2 cell free culture (AID 720685)
Procedure, shortened: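 Cell-free plates of MEM plus 10% FBS received 23 nL compound or DMSO vehicle; blue-channel (405/460 nm) intensity scored against triamterene as reference fluorophore.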

[6] = qHTS assay to test for compound auto fluorescence at 535 nm (green) in HepG2 cell free culture (AID 720686)
[7] = qHTS assay to test for compound auto fluorescence at 460 nm (blue) in HepG2 cells (AID 720687)
Procedure, shortened: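 Blue-channel autofluorescence (Ex/Em 405/460 nm, triamterene-equivalent) was measured after 1 hr compound exposure at 37 C, 5% CO2. Cells were HepG2, plated overnight at 37 C in MEM plus 10% FBS.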

[8] = target: Glucocorticoid receptor (Homo sapiens) (UniProt P04150); assay: qHTS assay to identify small molecule antagonists of the glucocorticoid receptor (GR) signaling pathway (AID 720692; active = well fitted inhibition curve with a large enough effect in the signal ratio in the repeat runs, not every such curve was filed as active; the % refers to the signal ratio)
Glucocorticoid receptor (Homo sapiens), sequence (P04150 whole entry, looked up): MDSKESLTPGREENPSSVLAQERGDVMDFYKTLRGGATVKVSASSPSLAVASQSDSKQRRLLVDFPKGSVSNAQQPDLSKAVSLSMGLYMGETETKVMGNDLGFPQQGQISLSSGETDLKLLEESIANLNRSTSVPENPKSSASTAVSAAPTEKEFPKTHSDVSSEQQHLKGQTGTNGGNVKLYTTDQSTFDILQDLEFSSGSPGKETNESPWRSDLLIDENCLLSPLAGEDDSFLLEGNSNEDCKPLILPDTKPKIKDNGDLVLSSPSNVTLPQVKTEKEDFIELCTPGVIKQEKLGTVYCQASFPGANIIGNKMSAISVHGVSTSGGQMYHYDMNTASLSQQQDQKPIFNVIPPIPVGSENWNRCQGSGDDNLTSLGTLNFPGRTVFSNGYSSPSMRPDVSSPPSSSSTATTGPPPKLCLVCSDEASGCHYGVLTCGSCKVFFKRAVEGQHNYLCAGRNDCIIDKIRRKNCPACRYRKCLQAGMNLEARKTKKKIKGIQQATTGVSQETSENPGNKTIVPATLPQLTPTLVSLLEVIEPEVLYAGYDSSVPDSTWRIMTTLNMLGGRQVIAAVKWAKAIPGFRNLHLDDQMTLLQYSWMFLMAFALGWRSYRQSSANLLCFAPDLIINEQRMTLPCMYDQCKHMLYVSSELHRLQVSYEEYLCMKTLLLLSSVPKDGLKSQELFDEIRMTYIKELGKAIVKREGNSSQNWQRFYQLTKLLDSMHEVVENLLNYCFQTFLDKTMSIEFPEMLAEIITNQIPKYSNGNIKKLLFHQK
Procedure, shortened: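 Read-out: beta-lactamase FRET substrate fluorescence, 2 h at room temperature, in HeLa cells stably carrying a GRE-driven bla reporter. Compounds were co-incubated with 5 nM dexamethasone agonist (final) for 18 h at 37 C.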

[9] = target: Glucocorticoid receptor (Homo sapiens) (UniProt P04150); assay: qHTS assay to identify small molecule agonists of the glucocorticoid receptor (GR) signaling pathway (AID 720691; active = well fitted activation curve with a large enough effect in the signal ratio in the repeat runs, not every such curve was filed as active; the % refers to the signal ratio; note: potency is the fitted concentration of half-maximal effect)
Procedure, shortened: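 HeLa GR-bla reporter line; cells pre-incubated 4 h, compound in DMSO 18 h at 37 C; LiveBLAzer B/G FRET substrate 2 h RT; fluorescence intensity read-out.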
% is set by controls: 0 for no effect and ±100 for the full control effect.

OCCOc1ccc(OCCO)cc1
inactive: outcome [1] | outcome [2] | outcome [3] | outcome [4] | outcome [5] | outcome [6] | outcome [7] | Potency [8]

CC(=O)OCC(CCn1cnc2cnc(N)nc21)COC(C)=O
inactive: outcome [1] | outcome [3] | outcome [4] | outcome [5] | outcome [6] | outcome [7] | Potency [8]

NC(CSCC(=O)O)C(=O)O (stereo not drawn)
inactive: outcome [1] | outcome [2] | outcome [3] | outcome [4] | outcome [5] | outcome [6] | outcome [7]

c1ccc([C@H]2CN3CCSC3=N2)cc1
inactive: outcome [1] | outcome [2] | outcome [3] | outcome [4] | outcome [5] | outcome [6] | outcome [7]

O=C1CCCCCCCCCCCN1
inactive: outcome [1] | outcome [2] | outcome [3] | outcome [4] | outcome [5] | outcome [6] | outcome [7] | Potency [9] | Potency [8]

N[C@H](C(=O)O)c1ccc(O)cc1
inactive: outcome [1] | outcome [2] | outcome [3] | outcome [4] | outcome [5] | outcome [6] | outcome [7] | Potency [9] | Potency [8]

CS(=O)(=O)O
inactive: outcome [1] | outcome [2] | outcome [3] | outcome [4] | outcome [5] | outcome [6] | outcome [7] | Potency [9] | Potency [8]

CCOC(C)(C)C
inactive: outcome [1] | outcome [2] | outcome [3] | outcome [4] | outcome [5] | outcome [6] | outcome [7]

O=C1CC2CC1C1CCCC21 (stereo not drawn)
active: Potency [9] 54.9 µM
inactive: outcome [1] | outcome [2] | outcome [3] | outcome [4] | outcome [5] | outcome [6] | outcome [7] | Potency [8]

CCOC(=O)c1ccc(C)cc1
inactive: outcome [1] | outcome [2] | outcome [3] | outcome [4] | outcome [5] | outcome [6] | outcome [7] | Potency [9] | Potency [8]

CCOC(=O)Nc1ccc(NCc2ccc(F)cc2)nc1N
inactive: outcome [1] | outcome [2] | outcome [3] | outcome [4] | outcome [6] | Potency [9] | Potency [8]

Cc1ccc(C#N)cc1
inactive: outcome [1] | outcome [3] | outcome [4] | outcome [5] | outcome [6] | outcome [7] | Potency [9] | Potency [8]

CC(C)CCCC(C)N (stereo not drawn)
inactive: outcome [1] | outcome [2] | outcome [3] | outcome [4] | outcome [5] | outcome [6] | outcome [7] | Potency [9] | Potency [8]

CO/N=C(/C(=O)N[C@@H]1C(=O)N2C(C(=O)OCOC(=O)C(C)(C)C)=C(C)CS[C@H]12)c1csc(N)n1
inactive: outcome [1] | outcome [2] | outcome [3] | outcome [4] | outcome [5] | outcome [6] | outcome [7]

NC(=O)c1ccc([N+](=O)[O-])cc1
inactive: outcome [1] | outcome [2] | outcome [3] | outcome [4] | outcome [5] | outcome [6] | outcome [7] | Potency [9] | Potency [8]

FC(F)OC(Cl)C(F)(F)F (stereo not drawn)
inactive: outcome [1] | outcome [2] | outcome [3] | outcome [4] | outcome [5] | outcome [6] | outcome [7] | Potency [9] | Potency [8]

CCCCOCCOCCOCCCC
inactive: outcome [1] | outcome [2] | outcome [3] | outcome [4] | outcome [5] | outcome [6] | outcome [7] | Potency [9] | Potency [8]

Oc1ccc(C2CNCCc3c2cc(O)c(O)c3Cl)cc1 (stereo not drawn)
inactive: outcome [1] | outcome [2] | outcome [3] | outcome [4] | outcome [5] | outcome [6] | outcome [7] | Potency [9] | Potency [8]

N[C@@H](C(=O)N[C@@H]1C(=O)N2C(C(=O)O)=C(Cl)CS[C@H]12)c1ccccc1
inactive: outcome [1] | outcome [2] | outcome [3] | outcome [4] | outcome [5] | outcome [6] | outcome [7] | Potency [9]

CC(C)c1cc2c(cc1S(=O)(=O)O)[C@@]1(C)CCC[C@@](C)(C(=O)O)[C@@H]1CC2
inactive: outcome [1] | outcome [2] | outcome [3] | outcome [4] | outcome [5] | outcome [6] | outcome [7]

COc1ccccc1OCC(O)CN1CCN(CC(=O)Nc2c(C)cccc2C)CC1 (stereo not drawn)
inactive: outcome [1] | outcome [2] | outcome [3] | outcome [4] | outcome [5] | outcome [6] | outcome [7] | Potency [9] | Potency [8]

O=c1cc(CO)occ1O
inactive: outcome [1] | outcome [2] | outcome [3] | outcome [4] | outcome [5] | outcome [6] | outcome [7] | Potency [9] | Potency [8]

C=COCC1CCC(CO)CC1 (stereo not drawn)
inactive: outcome [1] | outcome [2] | outcome [3] | outcome [4] | outcome [5] | outcome [6] | outcome [7] | Potency [9] | Potency [8]

CCCCCCOC(=O)CCCCC(=O)OCCCCCC
inactive: outcome [1] | outcome [2] | outcome [3] | outcome [4] | outcome [5] | outcome [6] | outcome [7]

OC(CCN1CCCCC1)(c1ccccc1)C1CC2C=CC1C2 (stereo not drawn)
inactive: outcome [1] | outcome [3] | outcome [4] | outcome [5] | outcome [6] | outcome [7] | Potency [9] | Potency [8]

Cn1cc(S(C)=O)c(=O)c2ccc(F)cc21 (stereo not drawn)
inactive: outcome [1] | outcome [2] | outcome [3] | outcome [4] | outcome [5] | outcome [6] | outcome [7] | Potency [8]

COCCCOCCCOC
inactive: outcome [1] | outcome [2] | outcome [3] | outcome [4] | outcome [5] | outcome [6] | outcome [7]

CCCCCCCCCCCC
inactive: outcome [1] | outcome [2] | outcome [3] | outcome [4] | outcome [5] | outcome [6] | outcome [7] | Potency [9] | Potency [8]

CC(C)CNCC(C)C
inactive: outcome [1] | outcome [2] | outcome [3] | outcome [4] | outcome [5] | outcome [6] | outcome [7]

OCCCC1CCCCC1
inactive: outcome [1] | outcome [2] | outcome [3] | outcome [4] | outcome [5] | outcome [6] | outcome [7]

Cn1c(N)c(N=O)c(=O)n(C)c1=O
inactive: outcome [1] | outcome [2] | outcome [3] | outcome [4] | outcome [5] | outcome [6] | outcome [7] | Potency [8]

CCCCCCCCCCCCCC=O
inactive: fluorescence, % of fluorescein [1] 0.0656% [at 3.72 µM] | activity change [2] -0.0074% [at 3.72 µM] | fluorescence, % of fluorescent control [3] 0.0516% [at 3.72 µM] | fluorescence, % of Rose Bengal [4] 0.0058% [at 3.72 µM] | fluorescence, % of fluorescent control [5] -0.0093% [at 3.72 µM] | fluorescence, % of fluorescein control [6] 0.0349% [at 3.72 µM] | fluorescence, % of fluorescent control [7] -0.0327% [at 3.72 µM]

O=c1[nH]c(=O)n([C@H]2C[C@H](O)[C@@H](CO)O2)cc1I
inactive: outcome [1] | outcome [3] | outcome [4] | outcome [5] | outcome [6] | outcome [7]

CN(C)CCCNCCCN(C)C
inactive: outcome [1] | outcome [2] | outcome [3] | outcome [4] | outcome [5] | outcome [6] | outcome [7] | Potency [8]

O=C(O)Cc1ccc(CCNS(=O)(=O)c2ccc(Cl)cc2)cc1
inactive: outcome [1] | outcome [3] | outcome [4] | outcome [5] | outcome [6] | outcome [7] | Potency [8]

CC1=CC(C)C(C=O)CC1 (stereo not drawn)
inactive: outcome [1] | outcome [2] | outcome [3] | outcome [4] | outcome [5] | outcome [6] | outcome [7] | Potency [9] | Potency [8]

C=C(C)CS(=O)(=O)O
inactive: outcome [1] | outcome [2] | outcome [3] | outcome [4] | outcome [5] | outcome [6] | outcome [7] | Potency [9] | Potency [8]

ClC(Cl)(Br)Br
inactive: outcome [1] | outcome [2] | outcome [3] | outcome [4] | outcome [5] | outcome [6] | outcome [7] | Potency [8]

C=C(C)C(=O)OCCCCCCCC(C)C
inactive: outcome [1] | outcome [2] | outcome [3] | outcome [4] | outcome [5] | outcome [6] | outcome [7] | Potency [9]
